Consider 39 molecules from PubChem BioAssay (NCI).

The panel holds about 83,000 compounds, 20% with a hit somewhere; the sample as a whole holds those more often.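 The endpoint reported here, percent growth, reads 100 for growth as untreated, 0 for no net growth and -100 for all cells dead.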 A number with no mark means an inactive call. Calls of active or inactive are those of the source. Rule for the calls: active = growth percent below 10; inactive = the rest.

For one assay, the system named is HOP-62 NSCLC. In words: NCI-60 one-dose screen, 48 h (100 = growth as untreated, 0 = no growth, -100 = all killed). As to conditions: 10 µM unless noted.
For `COc1cc(/C=C/C(=O)C(C(=O)/C=C/c2ccc(OC(=O)CCNC34CC5CC(CC(C5)C3)C4)c(OC)c2)C(=O)CCNC23CC4CC(CC(C4)C2)C3)ccc1OC(=O)CCNC12CC3CC(CC(C3)C1)C2` (stereo not given), the growth was 29.8%.

Regarding `N#Cc1ccccc1C#Cc1ccccc1C#Cc1ccc(OCCCCCCOc2ccc(C#Cc3ccccc3C#Cc3ccccc3C#N)cc2)cc1`, the growth is 103%.

For `O=CNc1ccc2c(c1)Cc1cc([N+](=O)[O-])ccc1-2`, the growth was 26.5%.

For `N#CC(C#N)C(C#N)C#N`, the growth was 90.9%.

On to `N/C(=N\c1nc2ccccc2s1)NC(=O)Nc1ccccc1Cl`, for which the growth is 28.6%.

For `O=c1c2c(=NCCCN3CCCC3)cc3c(=O)n(CCCN4CCCC4)c(=O)c4c(NCCCN5CCCC5)cc(c(O)n1CCCN1CCCC1)c2c4-3`, the growth is -13.7% (active).

On to `C/C(=C\CCc1ccsc1)CC/C=C(\C)CCCN1CCSCC1`, for which the growth was 99%.

For `COc1ccc(CC(=O)Nc2nn3c(-c4cc(C(F)(F)F)cc(C(F)(F)F)c4)nnc3s2)cc1`, the growth is 98.9%.

In the case of `CCCCCCCCCCNCCSS(=O)(=O)O`, the growth was 100%.

For `O=C(Nc1ccccc1)c1cc(-n2cnc([N+](=O)[O-])c2)cc(-n2cnc([N+](=O)[O-])c2)n1`, the growth is 102%.

For `O=C1/C(=C/c2ccc(F)cc2)Cc2ccccc21`, the growth was 96.2%.

For the molecule `CCN(CC)c1ccc(N=C2C=CC(=O)C=C2NC(C)=O)cc1`, the growth was 107%.

As for `C[C@H](C(=O)N[C@@H](Cc1ccc(-c2ccccc2)cc1)C(=O)NC1CC(C)(C)N(C)C(C)(C)C1)c1ccc(-c2ccccc2)c(F)c1`, the growth was -73.5% (active).

Regarding `CSc1nc2nc3c(nc2c(=O)n1C)C(=O)c1ccccc1C3=O`, the growth is -97.9% (active).

Take `O=C(C(=O)c1cc(Br)ccc1O)c1cc(Br)ccc1O`: the growth is 50.3%.

As to `O=C1CSC(c2ccccc2O)N1c1nnc(Cn2ccnc2)o1` (stereo not given), the growth is 67.2%.

For `COc1cccc(N2CCN(CC(=O)N3CCN(c4nnc(-c5ccc(Cl)cc5)c(-c5ccc(Cl)cc5)n4)CC3)CC2)c1`, the growth was 95.9%.

For the molecule `NC(=O)NS(=O)(=O)c1ccc(N2N=C(C(F)(F)F)CC2c2cc(C(F)(F)F)cc(C(F)(F)F)c2)cc1` (stereo not given), the growth is 103%.

On to `CC(=O)N1N=C(c2ccc(C(F)(F)F)cc2)CC1c1ccc2c(c1)OCO2` (stereo not given), for which the growth is 102%.

In the case of `CCOc1cc(/C=C/C(=O)C(C(=O)/C=C/c2ccc(OC(=O)CNc3nnc(C)s3)c(OCC)c2)C(=O)CNc2nnc(C)s2)ccc1OC(=O)CNc1nnc(C)s1`, the growth is 3.59% (active).

`CC(C)N(Cc1ccccc1)c1c(S)ssc1=S`: the growth was 9.6% (active).

As for `Nc1ccccc1-c1ccn[nH]1`, the growth was 87.4%.

Turning to `FC(F)(F)c1cc(-c2nnc3n2N=C(N2CCCC2)CS3)cc(C(F)(F)F)c1`, the growth was 37.7%.

Regarding `COc1c(O)cc2c(c1CC=C(C)C)OC(=O)c1c(cc(O)c(CC=C(C)C)c1O)O2`, the growth is 6.39% (active).

In the case of `Fc1ccc(-c2nn3c(-c4cc(C(F)(F)F)cc(C(F)(F)F)c4)nnc3s2)cc1`, the growth is -11.5% (active).

Turning to `COc1ccc2c(c1)c(CC(=O)[Se]C)c(C)n2C(=O)c1ccc(Cl)cc1`, the growth was -0.299% (active).

Another assay deals with NCI-H460 lung. The assay is described as above. As to conditions: 10 µM unless noted.
As to `Oc1c(N=Nc2nn[nH]n2)ccc2ccccc12`, the growth is 73%.

Turning to `CCN1CCN(c2nc(NNC(=O)Cc3ccccc3)nc(N3CCN(C(c4ccccc4)c4ccccc4)CC3)n2)CC1`, the growth is 11.1%.

`COc1cc(-c2nnc(-c3nc(-c4cc(OC)c(OC)c(OC)c4)n4ccccc34)o2)ccc1N`: the growth was 68.3%.

As for `CCOc1cc(/C=C/C(=O)CC(=O)/C=C/c2ccc(OC(=O)CNCCN(CC)CC)c(OCC)c2)ccc1OC(=O)CNCCN(CC)CC`, the growth was -27.3% (active).

As for `Nc1ccc2c(c1Br)Cc1ccccc1-2`, the growth is 102%.

With `CCOC(=O)C1=CCC(n2cc(C)c(=O)[nH]c2=O)O1` (stereo not given), the growth is 114%.

As for `CCCCCN(CCCCC)CCCNc1c2c(nc3ccc(Cl)cc13)CCCC2`, the growth was 34%.

As to `COc1ccc(-c2nnc3c4[nH]cnc4ncn23)c(OC)c1`, the growth was 39.4%.

In the case of `O=C(Nc1nn2c(-c3cc(C(F)(F)F)cc(C(F)(F)F)c3)nnc2s1)C1CCCC1`, the growth is 3.63% (active).

Consider `COc1ccc(N2CCN(CC(=O)N3CCN(c4nnc(-c5ccc(Cl)cc5)c(-c5ccc(Cl)cc5)n4)CC3)CC2)cc1`, for which the growth was 52.4%.

As for `O=C(O)c1ccc2cccnc2c1O`, the growth is 6.87% (active).

Consider `COC(=O)[C@H]1[C@H]2C[C@@H]3c4[nH]c5cc(OC)ccc5c4CCN3C[C@H]2C[C@@H](OC(=O)/C=C/c2cc(OC)c(OC)c(OC)c2)[C@@H]1OC`, for which the growth is 48.6%.

Regarding `COc1ccc2nc(-c3ccc(Cl)cc3)cc(-c3nnc(SCC(=O)Nc4ccc(C(C)=O)cc4)n3-c3ccccc3)c2c1`, the growth was 102%.

On to `COc1cc(/C=C/C(=O)C(C(=O)/C=C/c2ccc(OC(=O)CCNC34CC5CC(CC(C5)C3)C4)c(OC)c2)C(=O)CCNC23CC4CC(CC(C4)C2)C3)ccc1OC(=O)CCNC12CC3CC(CC(C3)C1)C2` (stereo not given), for which the growth is 7.93% (active).

As to `N#Cc1ccccc1C#Cc1ccccc1C#Cc1ccc(OCCCCCCOc2ccc(C#Cc3ccccc3C#Cc3ccccc3C#N)cc2)cc1`, the growth is 116%.

For the molecule `O=CNc1ccc2c(c1)Cc1cc([N+](=O)[O-])ccc1-2`, the growth is 15.8%.

Turning to `N#CC(C#N)C(C#N)C#N`, the growth was 105%.

Regarding `N/C(=N\c1nc2ccccc2s1)NC(=O)Nc1ccccc1Cl`, the growth was 12.7%.

On to `O=c1c2c(=NCCCN3CCCC3)cc3c(=O)n(CCCN4CCCC4)c(=O)c4c(NCCCN5CCCC5)cc(c(O)n1CCCN1CCCC1)c2c4-3`, for which the growth is -32.1% (active).

Regarding `C/C(=C\CCc1ccsc1)CC/C=C(\C)CCCN1CCSCC1`, the growth was 76.9%.

As to `COc1ccc(CC(=O)Nc2nn3c(-c4cc(C(F)(F)F)cc(C(F)(F)F)c4)nnc3s2)cc1`, the growth is 56.6%.

As to `CCCCCCCCCCNCCSS(=O)(=O)O`, the growth was -62.7% (active).

In the case of `O=C(Nc1ccccc1)c1cc(-n2cnc([N+](=O)[O-])c2)cc(-n2cnc([N+](=O)[O-])c2)n1`, the growth is 119%.

Turning to `O=C1/C(=C/c2ccc(F)cc2)Cc2ccccc21`, the growth was 103%.

As to `CCN(CC)c1ccc(N=C2C=CC(=O)C=C2NC(C)=O)cc1`, the growth was 106%.

As to `C[C@H](C(=O)N[C@@H](Cc1ccc(-c2ccccc2)cc1)C(=O)NC1CC(C)(C)N(C)C(C)(C)C1)c1ccc(-c2ccccc2)c(F)c1`, the growth was -75.8% (active).

On to `CSc1nc2nc3c(nc2c(=O)n1C)C(=O)c1ccccc1C3=O`, for which the growth is -62% (active).

Turning to `O=C(C(=O)c1cc(Br)ccc1O)c1cc(Br)ccc1O`, the growth was 39%.

In the case of `O=C1CSC(c2ccccc2O)N1c1nnc(Cn2ccnc2)o1` (stereo not given), the growth was 34.8%.

In the case of `COc1cccc(N2CCN(CC(=O)N3CCN(c4nnc(-c5ccc(Cl)cc5)c(-c5ccc(Cl)cc5)n4)CC3)CC2)c1`, the growth is 70.8%.

In the case of `NC(=O)NS(=O)(=O)c1ccc(N2N=C(C(F)(F)F)CC2c2cc(C(F)(F)F)cc(C(F)(F)F)c2)cc1` (stereo not given), the growth was 81.3%.

As for `CC(=O)N1N=C(c2ccc(C(F)(F)F)cc2)CC1c1ccc2c(c1)OCO2` (stereo not given), the growth was 85%.

Turning to `CCOc1cc(/C=C/C(=O)C(C(=O)/C=C/c2ccc(OC(=O)CNc3nnc(C)s3)c(OCC)c2)C(=O)CNc2nnc(C)s2)ccc1OC(=O)CNc1nnc(C)s1`, the growth is -46.8% (active).

As for `CC(C)N(Cc1ccccc1)c1c(S)ssc1=S`, the growth is 4.45% (active).

Turning to `Nc1ccccc1-c1ccn[nH]1`, the growth is 104%.

Consider `FC(F)(F)c1cc(-c2nnc3n2N=C(N2CCCC2)CS3)cc(C(F)(F)F)c1`, for which the growth is 58.1%.

With `COc1c(O)cc2c(c1CC=C(C)C)OC(=O)c1c(cc(O)c(CC=C(C)C)c1O)O2`, the growth was 9.47% (active).

`Fc1ccc(-c2nn3c(-c4cc(C(F)(F)F)cc(C(F)(F)F)c4)nnc3s2)cc1`: the growth was 4.16% (active).

As for `COc1ccc2c(c1)c(CC(=O)[Se]C)c(C)n2C(=O)c1ccc(Cl)cc1`, the growth is 3.41% (active).
